The whole screen tested about 13,000 compounds, of which about 3,200 (25%) showed an effect of 50% or more. The list shows a part of the results.
test system: P. falciparum stage V gametocytes; parameters: BacTiter-Glo ATP luminescence viability of purified stage V gametocytes in 384-well plates, per cent inhibition versus DMSO; settings: 48 h, 5 µM; inhibitor

SMILES	% Inhibition
Cc1ccc2ncc(Cl)c(CCN3CCC(NCc4ccc5c(n4)NC(=O)CS5)CC3)c2n1 [TCMDC-141963]	7.636%
CCCCCCN1CCCN(Cc2ccc(C(=O)Nc3ccc(F)c(F)c3)cc2)CC1 [TCMDC-136392]	-27.76%
CC(C)N1CCC(NC(=O)N2CCCN(c3ncnc4cc(-c5ccc(Cl)cc5)sc34)CC2)CC1 [TCMDC-134390]	-12.69%
Cc1ccc(CNC(=O)c2cc3c(=O)n4cccc(C)c4nc3n(CCN3CCOCC3)c2=N)cc1 [TCMDC-125405]	11.13%
CNC(=O)c1cnc(Nc2ccc(OCC(O)CN(C)C)cc2)nc1Nc1cccc(Br)c1 (stereo not drawn) [TCMDC-141388]	25.03%
COc1cccc(CCc2ccc(O)c3c2C[C@H]2C[C@H]4[C@H](N(C)C)C(=O)C(C(N)=O)=C(O)[C@@]4(O)C(=O)C2=C3O)c1 [TCMDC-138636]	7.419%
CCCc1ccc(S(=O)(=O)NC2CCN(C(=O)Nc3ccc(I)cc3)CC2)cc1 [TCMDC-139436]	4.903%
Cc1cccn2c(=O)c3cc(C(=O)NC(C)c4ccccc4)c(=N)n(CCN4CCOCC4)c3nc12 (stereo not drawn) [TCMDC-125137]	27.67%
COc1cccc(CN2CCCN(Cc3cccc(NC(=O)c4cc5ccccc5s4)c3)CC2)c1 [TCMDC-141874]	-57.17%
CN1CCN(c2ccnc3ccc(NC(=O)Nc4cccc5c(-c6ccncc6)cccc45)cc23)CC1 [TCMDC-139252]	-0.3523%
Cc1cc(O)c2c(c1)OC(C)(C)C=C2C1=CCN(Cc2ccccc2)CC1 [TCMDC-131313]	-37.74%
COc1cccc(NC(=O)Cn2c(C)c(C#N)c3ccccc32)c1 [TCMDC-125424]	84.65%
Cc1ccc(Oc2c(-c3ccccc3CN3CCCC3CN(C)C)cnn(C)c2=O)cn1 (stereo not drawn) [TCMDC-135100]	-4.022%
CC1(C)CCCC(=Cc2ccc(Br)cc2)C1(O)Cn1ccnc1 (stereo not drawn) [TCMDC-125214]	19.91%
FC(F)(F)c1cccc(CNC2CCN(CC3CCCCC3)CC2)c1 [TCMDC-141660]	-52.78%
C/C=C/C=C/C1=NCCc2cc(OCCC)ccc21 [TCMDC-137442]	112.8%
c1ccc(-c2[nH]c3ccccc3c2CN2CCC(N3CCCCC3)CC2)nc1 [TCMDC-141636]	54.53%
NC(=O)c1cccc(Nc2nccc(Nc3ccc(Oc4cccc(Cl)c4)c(Cl)c3)n2)c1 [TCMDC-138593]	-22.97%

Reference: PMC4552634, “A New Set of Chemical Starting Points with Plasmodium falciparum Transmission-Blocking Potential for Antimalarial Drug Discovery” (PLoS ONE, 2015)
